From PubChem BioAssay (NCI)
About 79,000 compounds went through this panel and 15% of them were active in at least one assay; those are over-represented in the sample as a whole. The source made the active and inactive calls. Cut-off read from the data, not from the text of the source: active = growth inhibition above about 70%; inactive = the rest.

Key:
[1] = NCI Yeast Anticancer Drug Screen. Data for the rad50 strain (AID 155);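 note: 0% = growth of vehicle-only cultures of the same strain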; conditions: S. cerevisiae rad50 strain growth inhibition; at 50.0 µM; hits give high values
How it was run: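 Vehicle-treated cultures provide the reference for the growth inhibition reported for compound-exposed, repair-deficient yeast.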

[2] = NCI Yeast Anticancer Drug Screen. Data for the mec2-1 strain (AID 157); conditions: S. cerevisiae mec2-1 strain, at 50.0 µM, hits give high values
How it was run: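 Test agents were screened against the mec2-1 yeast strain, with defined DNA repair or cell cycle alteration. Growth was scored as inhibition against vehicle-only controls.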

[3] = NCI Yeast Anticancer Drug Screen. Data for the sgs1 mgt1 strain (AID 161);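 note: 0% = growth of cultures given vehicle only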; conditions: S. cerevisiae sgs1 mgt1 strain, at 50.0 µM, hits give high values
How it was run: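 Genetically altered yeast, compound exposure, growth inhibition relative to vehicle.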

[4] = NCI Yeast Anticancer Drug Screen. Data for the cln2 rad14 strain (AID 165);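 note: 0% = growth equal to vehicle treated cultures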; conditions: S. cerevisiae cln2 rad14 strain, at 50.0 µM, hits give high values
How it was run: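 Growth of compound-exposed yeast (cln2 rad14 genotype) measured and expressed as inhibition relative to vehicle.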

[5] = NCI Yeast Anticancer Drug Screen. Data for the bub3 strain (AID 167); conditions: S. cerevisiae bub3 mutant strain, at 50.0 µM, hits give high values
How it was run: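 Mutant yeast screening strain plus compound; vehicle-treated cultures serve as the 0% inhibition reference.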

[6] = NCI Yeast Anticancer Drug Screen. Data for the mlh1 rad18 strain (AID 175); conditions: S. cerevisiae mlh1 rad18 strain growth inhibition; at 50.0 µM; hits give high values
How it was run: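 In this whole-cell yeast screen, a strain with altered DNA damage repair is challenged with compound, and its growth is measured against matched vehicle-treated controls.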

Measured: growth inhibition

O=S(=O)(c1ccc(Cl)cc1)N1CCN(S(=O)(=O)c2ccc(Cl)cc2)C1
inactive: [1] 2.05% | [2] 8.1% | [3] -14.3% | [4] -21.6% | [5] -0.05% | [6] 15.6%

CCc1ccc(/C(C#N)=C/c2ccccc2Cl)cc1
inactive: [1] 21.9% | [2] 40.5% | [3] 26.4% | [4] 10.2% | [5] 35.2% | [6] 27.1%

O=C(c1cccs1)c1ccc2ccccc2c1C(=O)O
inactive: [1] -6.95% | [2] -11% | [3] -0.85% | [4] 3.9% | [5] 58.5% | [6] 4.7%

CC1COC(c2ccc(C(C)C)cc2)O1 (stereo not given)
inactive: [1] 7.5% | [2] 0.35% | [3] 0.25% | [4] -8.9% | [5] 0.55% | [6] -4.4%

CC[C@H]1CN(C)[C@H]2Cc3c([nH]c4ccccc34)C(=O)C[C@H]1C2C(=O)OC (stereo not given in full)
inactive: [1] -0.35% | [2] -0.95% | [3] 6.95% | [4] 12.6% | [5] -1.65% | [6] -35.9%

CCOc1ccccc1NC(=O)C(=O)C(c1ccccc1)S(=O)(=O)Cc1ccccc1 (stereo not given)
inactive: [1] -1% | [2] -12.5% | [3] -10.1% | [4] 5.45% | [5] -7.35% | [6] -1.5%

CCC(C)C(C)O (stereo not given)
inactive: [1] -7.05% | [2] -53% | [3] 2.9% | [4] 14.5% | [5] -12.8% | [6] 0.1%

Cc1ccc2nc(CN(CCO)CCO)cc(=O)n2c1
inactive: [1] 34.4% | [2] 4.95% | [3] 40.5% | [4] 4% | [5] 26.6% | [6] 28.4%

CC1CN=C(N(C(=O)Nc2ccc(Cl)cc2)c2cccc(Cl)c2)S1 (stereo not given)
inactive: [1] -30.9% | [2] -13.7% | [3] -50.1% | [4] -8.75% | [5] -14.8% | [6] -52%

COc1cc(-c2c(C#N)c(OC)[nH]c(=O)c2C#N)cc(OC)c1OC
inactive: [1] 3.85% | [2] 13.3% | [3] 7.55% | [4] 13.4% | [5] 1.85% | [6] -0.45%

O=C1OC2=C(CCCC2)C(N2CCCCC2)C12SCCCS2 (stereo not given)
inactive: [1] 3.65% | [2] 14.4% | [3] -6.75% | [4] 11.4% | [5] 5% | [6] 2.55%

CCc1nc(Nc2cccc(C)c2)c2cnn(-c3ccccc3)c2n1
inactive: [1] -0.85% | [2] -15.6% | [3] -2.3% | [4] -22.5% | [5] -3.05% | [6] -13.8%

Cc1ccccc1N1C(=O)C2CC=CCC2C1=O (stereo not given)
inactive: [1] -13.3% | [2] 0.25% | [3] 12.2% | [4] -34.8% | [5] -14.4% | [6] -21.6%

O=C(Nc1ccc(Cl)c(Cl)c1)OCC1CC2C=CC1C2 (stereo not given)
active: [1] 95.2% | [2] 97.8% | [3] 97.3% | [4] 94.8% | [5] 94.9% | [6] 95%

CCN(CC)CCNc1ccc(N)c2sc3ccccc3c(=O)c12
inactive: [1] 8.45% | [2] 3.8% | [3] -18.7% | [4] -8.25% | [5] -37.6% | [6] -29.1%

O=C1C2C(C(=O)N1c1ccccc1)C1([N+](=O)[O-])C=C3c4ccccc4N(C(=O)c4ccccc4)C32C2C(=O)N(c3ccccc3)C(=O)C21 (stereo not given)
inactive: [1] -24.9% | [2] 12.8% | [3] -15.4% | [4] 36.3% | [5] -6.35% | [6] -4.9%

OCCN(CCO)c1ncnc2c1ncn2-c1ccc(CCCl)cc1
inactive: [1] 5.3% | [2] -3.1% | [3] -2.85% | [4] 6.05% | [5] 19% | [6] 0.1%

O=C(c1ccccc1)c1oc(CO)cc(=O)c1O
inactive: [1] -1% | [2] -12% | [3] -4.35% | [4] -48.1% | [5] -3.9% | [6] -16.1%

O=C(OC1OC(COCc2ccccc2)C(OCc2ccccc2)C1OCc1ccccc1)c1ccc([N+](=O)[O-])cc1 (stereo not given)
inactive: [1] 25.2% | [2] -12.2% | [3] 16.2% | [4] -26.1% | [5] -5.3% | [6] -1.35%

CCC(Cc1ccccc1)OC(=O)c1ccccc1C(=O)O (stereo not given)
inactive: [1] -16.2% | [2] -10.8% | [3] 8% | [4] -43.3% | [5] -6.85% | [6] 1.9%
